Source: PubChem BioAssay
In the library only some 6.1% were active in any assay of this set; here they are far more common.
ATXN2 expr inh = reduces ATXN2 reporter expression in HEK-293 cells; HEK-293 ATXN2-luciferase reporter, luminescence, 24 h; Potency, µM (top dose mostly 57 µM), inactives show at the top dose activity change, negative = inhibition, hits mostly inhibitors; 0.72% of 360,000 active; also: % is scaled to controls: 0 for no effect and ±100 for the full control effect; nearly all actives have a fitted effect of over 55% in size
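ATXN2-luciferase reporter cells (luciferase flanked by upstream and downstream ATXN2 gene portions) were treated 24 h at 37 °C with compounds at up to 57 uM. SteadyGlo luminescence gave expression; GF-AFC fluorescence gave viability.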
RORg inh = blocks mouse ROR gamma transcriptional activity; Potency, µM (top dose mostly 53.6 µM), inactives show top-dose activity change, negative = inhibition, hits mostly inhibitors; Drosophila S2 Gal4-RORgamma UAS-luciferase reporter, 20 h; P51450; 5.4% of 310,000 active; also: % is scaled to controls: 0 for no effect and ±100 for the full control effect; nearly all actives have a fitted effect of over 60% in size
Target sequence (P51450 whole entry, looked up, the tested form may be a part): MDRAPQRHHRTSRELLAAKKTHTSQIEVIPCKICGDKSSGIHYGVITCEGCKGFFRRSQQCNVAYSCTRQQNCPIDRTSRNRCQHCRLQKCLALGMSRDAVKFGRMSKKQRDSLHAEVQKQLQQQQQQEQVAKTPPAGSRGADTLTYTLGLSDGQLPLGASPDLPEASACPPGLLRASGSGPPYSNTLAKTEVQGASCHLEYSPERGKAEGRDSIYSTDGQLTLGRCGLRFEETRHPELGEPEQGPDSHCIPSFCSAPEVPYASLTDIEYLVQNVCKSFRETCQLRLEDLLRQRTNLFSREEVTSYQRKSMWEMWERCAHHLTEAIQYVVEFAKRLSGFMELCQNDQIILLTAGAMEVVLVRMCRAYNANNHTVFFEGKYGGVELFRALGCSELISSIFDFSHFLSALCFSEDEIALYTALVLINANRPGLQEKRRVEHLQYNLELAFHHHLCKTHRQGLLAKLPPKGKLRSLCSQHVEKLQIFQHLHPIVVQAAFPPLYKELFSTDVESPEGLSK
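In this cell-based reporter format, copper sulfate (700 uM final) drives Gal4–ROR gamma fusion expression from a metallothionein promoter in Drosophila Schneider cells; compounds preincubated 1 hr, reporter read after 20 hr at ambient temperature.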
Gal4-VP16 FLuc = Gal4-VP16 reporter inhibition counter-screen. 3.5% of 310,000 active. Potency, µM (series often up to 53.6 µM), without a hit: at the highest dose activity, negative = inhibition, usual class: inhibitors. Drosophila S2 Gal4-VP16 UAS-luciferase, luminescence, 20 h;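 also: Gal4-VP16 expression switched on by copper sulfate through the metallothionein promoter; % is scaled to controls: 0 for no effect and ±100 for the full control effect; nearly all actives have a fitted effect of over 50% in size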
TGFb inhibitor = inhibitors of TGF-b signaling. Potency, µM (doses to about 46.1 µM), for the others: at the top dose activity, negative = inhibition, actives largely listed as inhibitors. AID 588855. HepG2 CAGA-GFP TGF-b/SMAD3 reporter, GFP fluorescence, 18 h; TGF-beta stimulated, 500 pg/mL final. 1.2% of 410,000 active; also: % is scaled to controls: 0 for no effect and ±100 for the full control effect; nearly all actives have a fitted effect of over 65% in size
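Smad-responsive CAGA-GFP expression was quantified in HEPG2 cells exposed to compounds and 500 pg/mL final TGF-beta for 18 h at 37 degrees C; unstimulated wells defined full inhibition.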
ATXN viability = cell viability loss in ATXN counter-screen; S2 cells (HEK-293 line with an ATXN2-luciferase reporter) viability, CellTiter-Fluor protease fluorescence, 24 h; Potency, µM (doses to about 56.7 µM), most hits filed as cytotoxic; 0.49% of 400,000 active; also: nearly all actives have a fitted effect of over 40% in size
HepG2 viability = kills HepG2 cells in TGF-b inhibitor counter-screen; HepG2 CAGA-GFP viability, ATP luminescence, 18 h; Potency, µM (highest dose often 46.1 µM), for the others: at the highest dose activity change, negative = cytotoxicity, most hits filed as cytotoxic; 0.76% of 410,000 active; AID 588856
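CellTiter-Glo luminescence gave cytotoxicity after 18 hours at 37 degrees C. The cells were HepG2 CAGA-GFP in 1% FBS DMEM, stimulated with 500 pg/mL TGF-beta after compound addition. %Activity was normalised to no-cell wells (complete cell-killing) and DMSO (no toxicity), and curves were fitted and classified.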
* marks the source's active call; other numbers are inactive results; i = inactive; ? = inconclusive; nt = not tested or not shown; [ ] = remark or other dose. Calls follow the shape of the dose curve; as a rule, active = well fitted curve in the direction sought with a large enough effect; inconclusive = small, poorly fitted or top-dose-only effect, or another doubt; inactive = no such curve, though single readings can be large; an effect the other way counts as inactive or inconclusive. Potency is read from the fitted curve at half-maximal effect.

SMILES	ATXN2 expr inh	RORg inh	Gal4-VP16 FLuc	TGFb inhibitor	ATXN viability	HepG2 viability
COc1ccc(-c2cc(-c3cc(C)ccc3O)[nH]n2)cc1	61%	4µM*	?	?	?	-44%
COc1ccc(-n2c(C)cc(C(=O)CCl)c2C)cc1	30µM*	13µM*	?	?	27µM*	22µM*
Cc1ccc(S(=O)(=O)NNC(=O)C(=O)NNc2ccccn2)cc1	?	8.9µM*	-7%	0%	i	-1%
COc1ccc(N2C(=O)CC(N3CCCCC3)C2=O)cc1 (centres undefined)	nt	-109%	?	-5%	i	20%
CC(C)c1ccc(NC(=S)Nc2ccc(OC(F)(F)F)cc2)cc1	5%	8.9µM*	11µM*	-16%	i	-32%
O=C(Cc1ccccc1)NNC(=S)NC(=O)c1cccs1	-21%	?	2%	-18%	i	-26%
O=C(Nc1nccs1)c1sc2ccccc2c1Cl	-38%	2.2µM*	5µM*	?	?	-46%
O=C(c1cc2c(Cl)nc3ccccc3c2s1)N1CCCCC1	26%	nt	nt	?	i	-13%
COc1ccccc1C(=O)N[C@@H]1c2ccccc2C2(CCN(Cc3nccs3)CC2)[C@H]1OC	nt	nt	nt	nt	i	nt
CC(CNC(=O)C1CCN(S(=O)(=O)c2ccc3c(ccn3C)c2)CC1)c1ccccc1 (centres undefined)	0%	nt	nt	10%	i	2%
CCOc1cc(/C=N/NC(=O)c2ccccn2)ccc1OC(=O)c1ccc(F)cc1	1%	18µM*	?	3%	i	-4%
Cn1cccc1-c1cc(C(=O)N/N=C/c2ccc(Cl)cc2)[nH]n1	-16%	-8%	-1%	1%	i	-5%
CCOc1ccc2c(c1)c(=O)c(C(=O)c1ccc3c(c1)OCO3)cn2Cc1ccc(F)cc1	nt	nt	nt	-6%	nt	1%
COc1cccc(C(=O)Nc2nnc(-c3ccc(Cl)cc3)o2)c1	?	?	1.6µM*	-57%	nt	-45%
Cc1cccc2c1-c1sc(C(=O)NCCCN3CCN(c4cccc(Cl)c4)CC3)cc1CO2	?	nt	nt	13µM*	?	-86%
Cc1ccc(Cn2c(SCc3ccc(C(=O)NCCc4ccccc4)cc3)nc3ccncc32)cc1	nt	nt	nt	?	nt	-25%
Cc1ccc(NC(=S)NC2CCSc3ccccc32)cc1 (centres undefined)	-7%	-102%	5.6µM*	?	i	-10%
Cc1ccc(-c2nc3sc(CCNS(=O)(=O)c4cc(F)ccc4F)c(C)n3n2)cc1	nt	nt	nt	6.3µM*	nt	-3%
O=C(NCc1cc([N+](=O)[O-])ccc1O)c1cccnc1Sc1ccccc1Cl	32%	3.5µM*	2.8µM*	1%	i	-32%
Cc1ccccc1-c1cc(-c2ccccc2O)on1	152%	13µM*	-27%	-35%	i	-25%
O=C(N/N=C/c1ccc[nH]1)c1sc2ccccc2c1Cl	-18%	0.32µM*	0.56µM*	?	i	-11%
CCc1ccccc1NC(=O)CC1Sc2ccc(C(F)(F)F)cc2NC1=O (centres undefined)	-7%	nt	nt	13%	i	-51%
O=C(N/N=C/c1ccc(Br)s1)c1cccc([N+](=O)[O-])c1	-23%	0.45µM*	1µM*	0%	i	-56%
CCc1ccc(NC(=S)N2CCN(c3cccc(C(F)(F)F)c3)CC2)cc1	?	13µM*	35µM*	-6%	?	-7%
CCc1nc2ccc(C(=O)NCc3cc(OC)ccc3OC)cc2nc1CC	nt	nt	nt	2%	nt	1%
O=C(Nc1ccc(Cl)c(C(F)(F)F)c1)C1Cc2c(-c3ccccc3)ccnc2O1 (centres undefined)	-25%	nt	nt	14µM*	?	11µM*
CCN1C(=O)c2ccccc2Sc2ccc(NC(=O)c3ccc(C)c(F)c3)cc21	-3%	nt	nt	-21%	i	-2%
COC(=O)c1ccccc1-c1ccc(/C=N/NC(=O)c2cc3ccccc3o2)o1	-7%	?	?	?	i	-8%
